Measurements published in article PMC5540273 (PLoS ONE, 2017).

Each molecule was assayed on MAK. Details: concentration: 1 μM, replicates: in singlicate; n = 1.
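Note: KINOMEscan kinase panel screen.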

SMILES | %Inh
COc1ccc(CNC(=O)NC2CCN(c3ccnc(Nc4ccc(OC)cc4)n3)C2)cc1 (stereo not drawn) [GSK1379727] | 7%
c1ccc(-c2cc(-c3c[nH]nc3-c3ccccn3)ccn2)cc1 [GW576604] | 0%
Cn1cc(-c2ccc3c(c2)CCN3C(=O)Cc2ccccc2Cl)c2c(N)ncnc21 [GSK2608885] | 16%
CNc1ncnc2[nH]ncc12 [SKF-18355] | 2%
Fc1ccc(-c2ncn(CCCN3CCOCC3)c2-c2ccccn2)cc1 [SB-211742] | 0%
NS(=O)(=O)c1cccc(-c2ccc3ncc(N4CCOCC4)nc3c2)c1 [GSK1535721] | 8%
COc1ccc(Nc2nccc(N3CCC(NC(=O)Nc4cc(C)ccc4C)C3)n2)cc1 (stereo not drawn) [GSK1379741] | 28%
COCCNC(=O)c1ccc(-c2cc(C(=O)NC3CC3)cc(F)c2C)cc1 [GW868318] | 36%
Cc1nnc(-c2ccc3ncc(-c4ccc(S(C)=O)cc4)n3c2)o1 (stereo not drawn) | 0%
c1ccc(-c2n[nH]cc2-c2ccnc3ccccc23)nc1 [GW271431] | 17%
Cn1ccc2ncnc(Oc3ccc(NC(=O)Nc4ccncc4)c(Cl)c3)c21 | 10%
Cc1cn2c(=O)cc(N3CCOCC3)nc2n1Cc1cccc(Cl)c1Cl [GSK2334006] | 9%
Fc1ccc(-c2ncn(CCCN3CCOCC3)c2-c2cccnc2)cc1 [SB-211743] | 15%
Cc1cccc(-c2nc(Nc3ccc4ncsc4c3)c3ccccc3n2)n1 [GW867588] | 0%
Cc1cccc(Cn2ccn3c(=O)cc(N4CCOCC4)nc23)c1 [GSK2297542] | 32%
N#Cc1c(N2CCOCC2)sc(-c2ccn[nH]2)c1-c1ccc(Cl)cc1 | 12%
COc1cc2c(cc1OCCN1CCN(C)CC1)ncc1c3ccc(C#N)cc3[nH]c21 | 21%

SMILES | %Inh
CN(C1=C(c2ccccc2)C(=O)NC1=O)c1ccccc1 [SB-334860] | 20%
O=C1NC(=O)C(N2CCc3ccccc32)=C1c1cccc(Cl)c1 [SB-408010] | 37%
O=c1cc(N2CCOCC2)nc2n(Cc3cccc(Cl)c3Cl)c(C3CC3)nn12 [GSK2358994] | 0%
[2H]C([2H])(c1cccc(C(F)(F)F)c1C)n1ccn2c(=O)nc(N3CCOCC3)cc12 [GSK2336394] | 17%
CCc1nc(-c2cccc(C)c2)c(-c2ccnc(NCc3ccccc3)c2)s1 | 26%
Cc1cccc(-c2nc(-c3ccc(S(C)(=O)=O)cc3)sc2-c2ccncc2)c1 | 17%
CCc1ccnc(/C=C/c2n[nH]c3cc(Sc4ccccc4C(=O)NC)ccc23)c1 | 20%
CSc1ccc(-c2cc3ncnc(SCC(=O)O)c3s2)cc1 | 29%
CC(=O)Nc1ccc(COc2ccc(Nc3ccnc4cc(-c5ccccn5)ccc34)cc2)cc1.Cl [GW440148] | 43%
COc1cc2ncn(-c3cc(OCc4sccc4Cl)c(C(N)=O)s3)c2cc1OC [GSK448459] | 7%
Fc1ccc(-c2nn3c(OCC(F)(F)F)cccc3c2-c2ccncc2)cc1 [GW514784] | 31%
CC(C)(C)n1cnc2c(N)ncnc21 [SKF-97359] | 0%
O=C(NCCNc1ccnc(Nc2ccc(F)cc2)n1)c1cc2ccccc2s1 [GSK1379874] | 23%
COc1ccc(S(=O)(=O)NC2CCN(c3cc(C)nc(Nc4cccc(C#N)c4)n3)CC2)cc1.O=C(O)C(F)(F)F [GSK1653539] | 19%
Cc1ccc(C(=O)NCC(N)=O)cc1-n1c(C)cc(OCc2ccc(F)cc2F)c(Br)c1=O | 11%
Cl.Oc1cccc(Nc2ccnc3cc(-c4ccncc4)ccc23)c1 [GW494601] | 61%
O=C(Nc1n[nH]c2cc(-c3cccc(F)c3)ccc12)C1CC1 [SB-735464] | 3%

Each molecule was assayed on MAP3K15. Details: concentration: 1 μM, replicates: in singlicate; n = 1.

SMILES | %Inh
COc1ccc(CNC(=O)NC2CCN(c3ccnc(Nc4ccc(OC)cc4)n3)C2)cc1 (stereo not drawn) [GSK1379727] | 0%
c1ccc(-c2cc(-c3c[nH]nc3-c3ccccn3)ccn2)cc1 [GW576604] | 0%
Cn1cc(-c2ccc3c(c2)CCN3C(=O)Cc2ccccc2Cl)c2c(N)ncnc21 [GSK2608885] | 0%
CNc1ncnc2[nH]ncc12 [SKF-18355] | 0%
Fc1ccc(-c2ncn(CCCN3CCOCC3)c2-c2ccccn2)cc1 [SB-211742] | 0%
NS(=O)(=O)c1cccc(-c2ccc3ncc(N4CCOCC4)nc3c2)c1 [GSK1535721] | 0%
COc1ccc(Nc2nccc(N3CCC(NC(=O)Nc4cc(C)ccc4C)C3)n2)cc1 (stereo not drawn) [GSK1379741] | 0%
COCCNC(=O)c1ccc(-c2cc(C(=O)NC3CC3)cc(F)c2C)cc1 [GW868318] | 24%
Cc1nnc(-c2ccc3ncc(-c4ccc(S(C)=O)cc4)n3c2)o1 (stereo not drawn) | 19%
c1ccc(-c2n[nH]cc2-c2ccnc3ccccc23)nc1 [GW271431] | 0%
Cn1ccc2ncnc(Oc3ccc(NC(=O)Nc4ccncc4)c(Cl)c3)c21 | 0%
Cc1cn2c(=O)cc(N3CCOCC3)nc2n1Cc1cccc(Cl)c1Cl [GSK2334006] | 2%
Fc1ccc(-c2ncn(CCCN3CCOCC3)c2-c2cccnc2)cc1 [SB-211743] | 0%
Cc1cccc(-c2nc(Nc3ccc4ncsc4c3)c3ccccc3n2)n1 [GW867588] | 0%
Cc1cccc(Cn2ccn3c(=O)cc(N4CCOCC4)nc23)c1 [GSK2297542] | 0%
N#Cc1c(N2CCOCC2)sc(-c2ccn[nH]2)c1-c1ccc(Cl)cc1 | 45%
COc1cc2c(cc1OCCN1CCN(C)CC1)ncc1c3ccc(C#N)cc3[nH]c21 | 61%
CN(C1=C(c2ccccc2)C(=O)NC1=O)c1ccccc1 [SB-334860] | 0%

SMILES | %Inh
O=C1NC(=O)C(N2CCc3ccccc32)=C1c1cccc(Cl)c1 [SB-408010] | 1%
O=c1cc(N2CCOCC2)nc2n(Cc3cccc(Cl)c3Cl)c(C3CC3)nn12 [GSK2358994] | 0%
[2H]C([2H])(c1cccc(C(F)(F)F)c1C)n1ccn2c(=O)nc(N3CCOCC3)cc12 [GSK2336394] | 0%
CC(C)(CN)c1nc(-c2ccc(Cl)c(O)c2)c(-c2ccncc2)[nH]1.O=C(O)C(F)(F)F [SB-477794] | 0%
CCc1nc(-c2cccc(C)c2)c(-c2ccnc(NCc3ccccc3)c2)s1 | 3%
Cc1cccc(-c2nc(-c3ccc(S(C)(=O)=O)cc3)sc2-c2ccncc2)c1 | 9%
CCc1ccnc(/C=C/c2n[nH]c3cc(Sc4ccccc4C(=O)NC)ccc23)c1 | 0%
CSc1ccc(-c2cc3ncnc(SCC(=O)O)c3s2)cc1 | 0%
CC(=O)Nc1ccc(COc2ccc(Nc3ccnc4cc(-c5ccccn5)ccc34)cc2)cc1.Cl [GW440148] | 2%
COc1cc2ncn(-c3cc(OCc4sccc4Cl)c(C(N)=O)s3)c2cc1OC [GSK448459] | 0%
Fc1ccc(-c2nn3c(OCC(F)(F)F)cccc3c2-c2ccncc2)cc1 [GW514784] | 0%
CC(C)(C)n1cnc2c(N)ncnc21 [SKF-97359] | 0%
O=C(NCCNc1ccnc(Nc2ccc(F)cc2)n1)c1cc2ccccc2s1 [GSK1379874] | 0%
COc1ccc(S(=O)(=O)NC2CCN(c3cc(C)nc(Nc4cccc(C#N)c4)n3)CC2)cc1.O=C(O)C(F)(F)F [GSK1653539] | 0%
Cc1ccc(C(=O)NCC(N)=O)cc1-n1c(C)cc(OCc2ccc(F)cc2F)c(Br)c1=O | 0%
Cl.Oc1cccc(Nc2ccnc3cc(-c4ccncc4)ccc23)c1 [GW494601] | 0%
O=C(Nc1n[nH]c2cc(-c3cccc(F)c3)ccc12)C1CC1 [SB-735464] | 48%
